RGS7-Gao: modulates binding of RGS7 to human Galphao | P09471 | Multiplexed bead flow cytometry; actives lie on both sides | binding response (% of control), % at 10 µM | 220,000 compounds, 0.35% hits | AID 1439; in the data active means binding response below about 49% or above about 150%; inconclusive means no clear call, values can overlap the other calls; inactive means in between;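 further: fluorescent Galphao held in activated GDP-AlF4 state binding bead-coupled RGS7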
Target sequence (P09471 whole entry, looked up): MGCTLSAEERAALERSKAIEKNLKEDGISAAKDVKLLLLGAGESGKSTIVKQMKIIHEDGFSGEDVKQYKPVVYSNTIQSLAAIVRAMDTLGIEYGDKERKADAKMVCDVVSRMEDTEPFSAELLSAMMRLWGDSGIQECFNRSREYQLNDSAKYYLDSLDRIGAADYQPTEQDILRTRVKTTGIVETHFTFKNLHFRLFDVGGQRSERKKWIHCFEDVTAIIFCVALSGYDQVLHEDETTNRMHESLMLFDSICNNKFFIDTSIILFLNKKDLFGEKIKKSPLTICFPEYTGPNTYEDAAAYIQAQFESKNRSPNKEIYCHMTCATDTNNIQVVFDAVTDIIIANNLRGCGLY
RGS4-Gao reg: human RGS4-Galphao interaction regulation | AID 1415 | 220,000 compounds, 0.33% hits | P09471 | binding response (% of control), % at 10 µM | Multiplexed bead flow cytometry, RGS4-Galphao binding; actives lie on both sides; in the data active means binding response below about 49% or above about 150%; inactive means in between;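 further: fluorescent Galphao activated with aluminum fluoride binding bead-coupled RGS4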
RGS8-Gao reg: human RGS8-Galphao interaction regulation. AID 1423. 220,000 compounds, 0.34% hits. response (percent of control binding), % at 10 µM. multiplexed bead flow cytometry, RGS8-Galphao binding; actives lie on both sides. P09471; in the data active means response below about 60% or above about 140%; inactive means in between;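 further: Galphao activated as the GDP aluminium fluoride complex binding bead-coupled RGS8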
GSH bead fluor: compound fluoresces at 488/530 nm on GSH beads | GSH beads flow cytometry, compound fluorescence 488/530 nm; stronger effect = higher value | fluorescence (KMESF) at 10 µM | 190,000 compounds, 0.25% hits; in the data active means fluorescence above about 89;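 further: glutathione beads carrying GST-tagged Bcl family fusion proteins plus one bare bead set; values are compound well signal with DMSO vehicle wells as background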
Avidin bead fluor: avidin bead compound fluorescence profile. Avidin beads, compound fluorescence 488/530 nm, flow cytometry; stronger effect = higher value. AID 1775. 220,000 compounds, 0.38% hits. fluorescence (KMESF) at 10 µM; in the data active means fluorescence above about 47
RGS16-Gao: modulates binding between human RGS16 and Galphao | binding response (% of control), % at 10 µM | bead-based flow cytometry RGS16-Galphao binding, fluorescence; actives lie on both sides | O15492+P09471 | 220,000 compounds, 0.38% hits;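 further: Galphao activated by GDP with aluminum fluoride before binding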
RGS-Gao: modulates binding between human RGS4 and Galphao; 1,600 compounds, 99% hits; AID 1504; shares compounds with RGS16-Gao; multiplexed bead flow cytometry, RGS–Galpha-o binding; RGS4–Galpha-o binding response, % at 10 µM;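 further: fluorescently labeled Galpha-o bound to GDP with aluminium fluoride binding biotinylated RGS beads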
Biotin-avidin: counter-screen: compounds disrupting biotin binding to avidin beads; streptavidin beads, fluorescein-biotin binding, flow cytometry; 1,700 tested, under 10 active; inhibition, % at 10 µM; shares compounds with RGS16-Gao;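 active means inhibition above 50%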;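 further: median green fluorescence of gated singlet beads compared with DMSO control wells; 0% = DMSO wells and 100% = complete loss of bead fluorescence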
RGS8-Gao single: RGS8-Galphao interaction regulation, single point confirmation | AID 1836 | binding response (% of control), % at 10 µM | shares compounds with RGS16-Gao | bead-based flow cytometry RGS8-Galphao binding, fluorescence; actives lie on both sides | 1,700 compounds, 3% hits; in the data active means binding response below about 72% or above about 130%; inactive means in between;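 further: Galphao activated as GDP AlF4 complex before binding bead RGS8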
RGS7-Gao single: confirmation of regulators of human RGS7-Galphao interaction | shares compounds with RGS16-Gao | AID 1837 | 1,700 compounds, 7.8% hits | bead-based flow cytometry RGS7-Galphao binding; actives lie on both sides | response (percent of control binding), % at 10 µM; in the data active means response below about 75% or above about 130%; inactive means in between;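 further: fluorescent Galphao activated with GDP and aluminum fluoride binding bead-coupled RGS7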
RGS16-Gao conf: confirmation of regulators of human RGS16-Galphao interaction; shares compounds with RGS16-Gao; bead-based flow cytometry, RGS16-Galphao binding; actives lie on both sides; response (% of control binding), % at 10 µM; 1,700 compounds, 4% hits; AID 1838; in the data active means response below about 74% or above about 130%; inactive means in between;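 further: Galphao activated as the GDP aluminium fluoride complex binding bead-coupled RGS16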
RGS4-Gao confirm: confirmation of regulators of human RGS4-Galphao interaction; AID 1840; shares compounds with RGS16-Gao; RGS4-Galphao binding, multiplexed bead flow cytometry; actives lie on both sides; 1,700 compounds, 4% hits; binding response (% of control), % at 10 µM; in the data active means binding response below about 74% or above about 130%; inactive means in between
RGS19-Gao conf: RGS19-Galphao interaction regulation, single point confirmation | shares compounds with RGS16-Gao | bead-based flow cytometry RGS19-Galphao binding; actives lie on both sides | response (percent of control binding), % at 10 µM | 1,700 compounds, 5% hits | AID 1841; in the data active means response below about 50% or above about 160%; inactive means in between;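 further: 100% = no compound control and 0% = blank background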
Target sequence (P09471 whole entry, looked up): as above
Target sequence (P49795 whole entry, looked up): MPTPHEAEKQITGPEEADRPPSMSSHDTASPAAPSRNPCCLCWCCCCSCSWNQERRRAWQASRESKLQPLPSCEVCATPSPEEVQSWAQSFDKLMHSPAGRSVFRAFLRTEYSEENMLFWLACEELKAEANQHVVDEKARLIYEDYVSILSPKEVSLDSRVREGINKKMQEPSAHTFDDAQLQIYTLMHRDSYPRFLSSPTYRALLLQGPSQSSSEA
* hit, by the source's call; i = inactive; ? = inconclusive; nt = not tested or not shown; [ ] = another dose, or the depositor's remark. Hits are enriched below; roughly 1.2% of the tested compounds scored in any of these assays. Unless noted, how the calls were made is not given here.

SMILES	RGS7-Gao	RGS4-Gao reg	RGS8-Gao reg	GSH bead fluor	Avidin bead fluor	RGS16-Gao	RGS-Gao	Biotin-avidin	RGS8-Gao single	RGS7-Gao single	RGS16-Gao conf	RGS4-Gao confirm	RGS19-Gao conf
Cc1ccc(OCCN2C(=O)c3ccccc3C2=O)c(C)c1	92	90	100	51	9	89	nt	nt	nt	nt	nt	nt	nt
CCCNC(=S)N1CCN(C)CC1	99	100	123	9	9	186	nt	nt	nt	nt	nt	nt	nt
CCn1c(C(=O)N2CCCC(C(=O)O)C2)cc2sccc21 (configuration not stated)	93	93	71	64	4	24*	93*	-1	105	104	109	102	114
N#Cc1c(-c2ccccc2)nc(SCC(=O)N2c3ccccc3Sc3ccccc32)[nH]c1=O	?	102	101	nt	7	110	nt	nt	nt	nt	nt	nt	nt
O=c1[nH]cc(S(=O)(=O)c2ccccc2)[nH]1	99	100	99	25	10	101	nt	nt	nt	nt	nt	nt	nt
Cc1c(NC(=S)NC(=O)C2CCCCC2)c(=O)n(-c2ccccc2)n1C	15*	7.8*	17*	23	-2	13*	nt	1	80	67*	78	77	62
COC(=O)C1=C(N)Oc2cc(C)n(Cc3cccnc3)c(=O)c2C1c1cccc(OC)c1OC (configuration not stated)	240*[activator]	125	91	28	148*	118	125*	-1	100	101	102	101	94
Cc1ccc(-n2c(SCC(=O)NCCN3C(=O)CSC3=O)nnc2-c2ccccc2)cc1	87	90	78	5	8	18*	90*	0	100	103	100	102	94
Cc1cccc(C(=O)Nc2ccc(C(=O)/C=C/c3cccnc3)cc2)c1	186*[activator]	196*[activator]	105	0	30	242	nt	0	100	105	102	102	103
Cc1cccc(-c2nc3cc(NC(=O)C4CCCO4)ccc3o2)c1 (configuration not stated)	107	109	119	10	17	179*[activator]	109*	0	104	104	109	104	99
CCC(C)NS(=O)(=O)c1ccc(OCC(=O)NCc2ccccn2)cc1 (configuration not stated)	110	104	102	14	16	107	nt	nt	nt	nt	nt	nt	nt
COc1cccc2c1NC(C(=O)O)C1CC=CC21 (configuration not stated)	36*	70	54*	6	6	63	70*	0	100	76	96	89	94
Nc1nnc(SCC(=O)OCC(=O)NC23CC4CC(CC(C4)C2)C3)s1	?	19*	13*	12	-1	7.7*	nt	0	106	109	107	105	97
CC(=O)c1cc(C#N)c(SCC(=O)OC(C)(C)C)nc1C	183*[activator]	117	103	26	138*	109	117*	1	97	97	96	99	86
COc1ccc(NC(=O)CC(C)=O)c(OC)c1	?	101	102	nt	9	99	nt	nt	nt	nt	nt	nt	nt
CCOc1ccccc1-c1c2cc(O)c(=O)cc-2oc2cc(O)c(O)cc12	42*	85	69	10	4	47	85*	-2	64*	50*	63*	82	40*
O=C(/C=C/c1ccccc1)NC(=S)Nc1ccc2c3c(cccc13)CC2	113	109	107	9	13	113	nt	nt	nt	nt	nt	nt	nt
Cc1ccc(NC(=O)NC(=O)N(C(C)C)S(C)(=O)=O)nc1	98	100	119	8	16	239*[activator]	100*	nt	nt	nt	nt	nt	nt
NS(=O)(=O)c1ccc(N/N=C/c2ccc(O)c(O)c2O)c([N+](=O)[O-])c1	?	69	39*	nt	-1	20*	69*	-9	43*	35*	42*	71*	-0.4*
Cc1cc(NC(=O)C(=O)c2cn(C)c3ccccc23)no1	165*[activator]	110	104	14	62*	106	110*	-1	109	102	108	105	101
COc1ccc(C(=O)NNC(=O)CSc2nnc(C)n2C)cc1	102	103	100	9	10	107	nt	nt	nt	nt	nt	nt	nt
CC1(C)CC(OC(=O)c2ccccc2)CC(C)(C)N1	102	100	101	9	18	102	nt	nt	nt	nt	nt	nt	nt
Cc1cc(C)c2c(=O)n(CC(=O)NC3CCCC3)sc2n1	?	93	81	nt	3	41	nt	nt	nt	nt	nt	nt	nt
O=C(C1=NNCC1c1ccc(Cl)cc1)C1CO1 (configuration not stated)	99	103	102	10	13	103	nt	nt	nt	nt	nt	nt	nt
NC(=O)C1CCN(C(=O)Nc2csc3ccccc23)CC1	?	93	75	nt	5	98	nt	1	100	101	101	103	115
SMILES	RGS7-Gao	RGS4-Gao reg	RGS8-Gao reg	GSH bead fluor	Avidin bead fluor	RGS16-Gao	RGS-Gao	Biotin-avidin	RGS8-Gao single	RGS7-Gao single	RGS16-Gao conf	RGS4-Gao confirm	RGS19-Gao conf
COc1cc(C(=O)NCC(c2cccs2)N(C)C)cc(Cl)c1OC(C)C (configuration not stated)	120	116	122	15	8	211*[activator]	116*	2	103	109	105	106	112
O=C(CN(Cc1ccccc1C(F)(F)F)C(=O)CNC(=O)c1ccco1)NC1CCCC1	171*[activator]	113	101	36	104*	106	113*	-1	101	106	100	102	107
O=C(Nc1ccc(Cl)cc1)NC1CCS(=O)(=O)C1 (configuration not stated)	109	106	114	14	16	180	nt	nt	nt	nt	nt	nt	nt
CCCNC(=O)C(NS(=O)(=O)c1cccc2nsnc12)c1ccccc1 (configuration not stated)	103	102	102	15	8	106	nt	nt	nt	nt	nt	nt	nt
Cc1cc2cc(CCNC(=O)c3cccc([N+](=O)[O-])c3)c(=O)[nH]c2cc1C	37*	35*	61	10	0	37	nt	0	100	100	100	99	104
Cc1ccc(NC(=O)Nc2cnccn2)cc1C	?	109	104	nt	7	103	nt	nt	nt	nt	nt	nt	nt

Compound activity (PubChem BioAssay)
